According to ChEMBL document CHEMBL3988442, “University of Dundee, Small-Polar-MMV Screening Library” (2021):
About 13,000 (27%) of roughly 48,000 compounds showed an effect of 50% or more. The list shows a part of the results.

test system: Wolbachia pipientis; test: Anti-Wolbachia Cell-Based Screen; type: functional; design: scale not given: in the data most compounds retested in dose-response had high values; conditions: 5 µM

Row | SMILES | Percent Effect
1 | Cc1nn(C)c2nc(N(Cc3ccccn3)CC3CCCO3)sc12 (centres undefined) | -1.375%
2 | O=C(O)C(F)(F)F.c1cnc(N2Cc3nccn3CC(COc3cccnc3)C2)nc1 (centres undefined) | 111.9%
3 | CCc1ccc(C2CCCN2C(=O)Cc2ccc(NC(C)=O)cc2)o1 (centres undefined) | -1.143%
4 | Cc1ccc(S(=O)(=O)N2CCN(CCCO)CC2)s1 | 107%
5 | CCc1cc(N(C)Cc2noc(C(C)C)n2)nc(N2CCOCC2)n1 | -7.429%
6 | CC(C#N)CN(C)Cc1c(Cl)ccc2cccnc12 (centres undefined) | 4.156%
7 | CCc1ccc(CNC(=O)Nc2cc(C)on2)s1 | -14.37%
8 | CN(C)CC(=O)NC1CC(C)(C)Cc2nc(C(C)(C)C)ncc21 (centres undefined) | 106.4%
9 | COc1c(F)cc(F)cc1-c1nc2c([nH]1)CCNC2 | -0.5434%
10 | Cc1cc(C(=O)Nc2ccc(CN3CCOCC3)cn2)n(C)n1 | -8.587%
11 | O=C(O)C(F)(F)F.O=C([C@H]1CN(CCc2ccccc2)C[C@H]2OCC[C@@H]12)N1CCCO1 | -7.584%
12 | Cc1noc(C)c1C(C)C(=O)N1CCCN(C)c2ccc(Cl)cc21 (centres undefined) | 111.8%
13 | COc1cccc(-c2nc(C)c(C(=O)N[C@@H](C)C(=O)O)s2)c1 | -5.733%
14 | CCOCC1CN(C(=O)Cc2ccccn2)Cc2c1cnn2C.O=C(O)C(F)(F)F.O=C(O)C(F)(F)F (centres undefined) | -14.09%
15 | CC(C)(C)CN1CCCC12Cc1ccccc1CNC2=O (centres undefined) | 188%
16 | CC1(C(=O)NCc2cc(F)cc(F)c2)CCOCC1 | 100.6%
17 | CN(C)Cc1ccnc(C2CN(Cc3nccs3)CCO2)n1 (centres undefined) | 100.5%
18 | CC(C)NC(=O)N1CCC2(CC1)CCn1c(C3CC3)cnc12 | 5.233%
19 | Cc1cc(C)n(C2CCCN(C(=O)c3c(C)c(C)n[nH]c3=O)C2)n1 (centres undefined) | -2.25%
20 | CN(Cc1nc2ccccc2c(=O)[nH]1)C1CC(=O)N(C2CC2)C1=O (centres undefined) | -0.4558%
21 | c1ccc(C(CNc2ncccn2)N2CCOCC2)nc1 (centres undefined) | -6.458%
22 | CCc1noc(CNc2cc3c(cc2Cl)OCCCO3)n1 | -0.8134%
23 | O=c1oc(-c2ccc(F)cc2)nn1CCc1ccncc1 | -21.89%
24 | Cc1ccc(C(=O)N2CCC3(CCC(C(=O)NCC4CC4)O3)CC2)o1 (centres undefined) | 101.4%
25 | CC(=O)Nc1nc(C)c(S(=O)(=O)NCCc2ccccn2)s1 | 90.82%

Row | SMILES | Percent Effect
26 | Cc1cc(CN2CCC(CNC(=O)C3(c4ccccc4)CC3)C2)[nH]n1 (centres undefined) | -1.817%
27 | O=C(NCCCC(=O)N1CCN(CC2CC2)c2ccccc21)C1CC1 | -7.741%
28 | NC(=O)CN1CCCN(C(=O)c2ccc(SC(F)F)cc2)CC1 | 104.9%
29 | CN1C(=O)CO[C@H](c2ccc(NC(=O)Nc3ccccc3)cc2)[C@H]1CO | -13.1%
30 | CCc1nc(CN2CCCC(NCc3ccc(C(N)=O)cc3)C2)no1 (centres undefined) | -8.136%
31 | CCC(C)(CC(=O)OC)NC(=O)c1cccc(F)c1F (centres undefined) | 0.5787%
32 | CN(C)C1CCC2(CCN(Cc3nccn3C)CC2)c2ccccc21.O=C(O)C(F)(F)F.O=C(O)C(F)(F)F (centres undefined) | 100.5%
33 | Cc1csc(C2CCCCN2C(=O)c2cnn3ccc(C)nc23)n1 (centres undefined) | 2.073%
34 | CC(NC(=O)N(C)Cc1ccsc1)c1ccc2c(c1)CCC(=O)N2 (centres undefined) | -10.24%
35 | COCC(O)CNC(=O)c1coc(COc2cccc(F)c2)n1 (centres undefined) | 3.844%
36 | CC(C)NC(=O)N1CCC2(CC(C(=O)NCc3cccnc3)=NO2)C1 (centres undefined) | -3.064%
37 | CC(C)OCCC(=O)Nc1cc(C(=O)N(C)C(C)C)ccc1Cl | -18.48%
38 | CN(c1ncccc1CNC(=O)c1csnn1)C1CCCCC1 | 20.86%
39 | c1cncc(-c2ccc3c(c2)C2(CCNCC2)CC3)c1 | 1.24%
40 | CCN(C(C)=O)c1nc(CN2CCCCC2Cn2cncn2)cs1 (centres undefined) | 113.4%
41 | CNC(=O)c1ccc(CN2CCN(C3=NCC(C)(C)S3)CC2)cc1 | 129.2%
42 | CCc1cc(N2CCC(NCCc3ccc(C)o3)CC2)nc(C)n1 | 97.78%
43 | CC(O)CN1CCN(Cc2coc(-c3ccccc3)n2)CC1 (centres undefined) | -18.93%
44 | O=C1CC2(CCN(Cc3ccoc3)C2)CN1c1ccc2c(c1)OCO2 (centres undefined) | 2.94%
45 | Cc1cc2c(cc1CN1CCCCC1CCn1ccnc1C)OCO2 (centres undefined) | 17.86%
46 | O=C(NCC(O)COc1cccc(F)c1)c1ccoc1 (centres undefined) | 11.74%
47 | O=C(COc1ccccc1Cl)N1CCCC(n2ccnc2)C1 (centres undefined) | 92.71%
48 | Cc1nnc(N2CCC(CCn3ccnc3C)CC2)o1 | 2.305%
49 | CC[C@H](C)[C@H](N)C(=O)N1CC(=O)c2sc(NCc3ccccc3)nc2C1 | 97.62%
50 | O=C(Nc1cccs1)N1CC(c2nc(C3CC3)no2)C1 | 10.74%

Row | SMILES | Percent Effect
51 | CCN1CC2(CCCCN2C(=O)c2ccn(C)n2)CC1=O (centres undefined) | -5.146%
52 | CC(C)c1cc(C(=O)N2CCCN(CCCc3ccccc3)CC2)[nH]n1 | 0.07047%
53 | CN(Cc1ncnn1C)c1ccnc(Cc2ccccc2)n1 | -0.8819%
54 | CN(C)S(=O)(=O)N1CCN(CC2CCOc3ccccc3C2)CC1 (centres undefined) | -1.148%
55 | CNc1ncc(CN(C)C2CCN(C(C)C)CC2)cn1 | 131.8%
56 | c1ccc(-c2nccc(CNC3CCc4ncnn4C3)n2)cc1 (centres undefined) | 120.1%
57 | CN(C)C1(CNC(=O)c2c(O)cc(Cl)cc2Cl)CCOCC1 | 85.78%
58 | Cc1sc(Br)cc1S(=O)(=O)NCCN.Cl | -12.99%
59 | CCc1oc(C(=O)N2CCC(N(CC)C(C)=O)C2)cc1CN(CC)CC (centres undefined) | 93.17%
60 | CC(NC(=O)NCCCNS(C)(=O)=O)c1ccncc1 (centres undefined) | 0.1158%
61 | CCOC(=O)N1CC(=O)N(CCc2ccccc2)CC(O)C1 (centres undefined) | 123.2%
62 | COc1c(C)cc(CNCc2ccnc(N3CCOCC3)c2)cc1C.Cl | 93.56%
63 | CC(C)c1ncc(CN2CCCC(CO)C2)cn1 (centres undefined) | -2.469%
64 | CN1[C@H](Cn2cncn2)C[C@@H]2CN(Cc3cccc(C#N)c3)CC[C@@H]21.O=C(O)C(F)(F)F.O=C(O)C(F)(F)F | 3.665%
65 | Cc1cccc(CO[C@@H]2CC[C@H]3[C@H]2OCCN3Cc2cc(C)on2)n1.O=C(O)C(F)(F)F.O=C(O)C(F)(F)F | -3.201%
66 | Cc1nc(N2C[C@@H](CN3CCCN(C)CC3)[C@@H](CO)C2)c2sccc2n1 | 6.466%
67 | O=C(Nc1ccc(CC(=O)N2CCSCC2)cc1)NC1CC1 | 1.128%
68 | CNc1cc(CNC(=O)c2ccccc2OC)nc(-c2ccncc2)n1 | 104.1%
69 | CCNC(=O)C1CCN(Cc2csc(-c3ccc(C)o3)n2)CC1 | 8.641%
70 | CCN(Cc1ccc(F)c(F)c1)Cc1nc2c(cnn2C)c(=O)[nH]1 | 128.6%
71 | Cc1ccsc1CN(CCN(C)C)C(=O)C1=NNC(=O)CC1 | -65.43%
72 | O=C(CN1CCC(C(=O)c2cc(F)ccc2F)CC1)NC1CC1 | -20.5%
73 | CCOc1ccc(NC(=O)c2cccc(OC)c2OC)cc1 | 0.2949%
74 | Fc1ccccc1OC1CCN(CCn2cc3ccccc3n2)CC1 | 96.15%
75 | O=C(CN1CCN(c2ccccc2F)CC1)Nc1ccc(Cl)cn1 | 4.247%

Row | SMILES | Percent Effect
76 | c1cc2c(cc1-c1noc3c1CN(C1CCSC1)CC3)OCO2 (centres undefined) | 2.821%
77 | Cn1cc(N2CCN(c3ccc(C#N)cc3Br)CC2=O)cn1 | -23.45%
78 | CCc1noc(CN2CCCC2C(=O)OCc2ccccc2)n1 (centres undefined) | 6.169%
79 | Fc1cccc(-c2nc(CN3CCOC(Cn4cncn4)C3)co2)c1 (centres undefined) | -2.254%
80 | CCN1N=C(C(=O)N2CCCC(c3nc(C)cs3)C2)CCC1=O (centres undefined) | 85.99%
81 | Cc1ccsc1CCNC(=O)CCC1CCCCN1C (centres undefined) | 3.946%
82 | CCN1CCN(c2ccc(F)cc2C(C)NCc2cscn2)CC1 (centres undefined) | 16.44%
83 | CC(C)CN1CCc2[nH]cnc2C12CCN(C(=O)c1cnn(C)c1)CC2 | 18.71%
84 | CC(=O)c1ccc(Cl)c(Cl)c1OCC(=O)NCC(F)(F)F | -11.44%
85 | OCC1CCCN(Cc2c(C3CCCC3)[nH]c3ncccc23)C1 (centres undefined) | 82.97%
86 | CCC(C)n1cnc(S(=O)(=O)N(C)c2cccnc2N(C)C)c1 (centres undefined) | 2.284%
87 | Cn1cnc2c1CCN(Cc1nc(-c3ccsc3)no1)C2 | -4.856%
88 | O=C(CCn1ccc2ncccc2c1=O)N1CCCC1 | -7.075%
89 | C=C(C)CN(CC)C(=O)c1cc(Cl)ccc1NS(C)(=O)=O | -12.97%
90 | CCCN1CCC(CC(=O)N2CC(C)(C)[C@@](C)(O)C2)CC1 | 2.3%
91 | CC(C(=O)NCc1ccc(N2CCNC(=O)C2)cc1)c1cccs1 (centres undefined) | 88.68%
92 | O=C(CO)N1CCN(S(=O)(=O)CCCF)CC1 | -8.107%
93 | CCC(CC)NC(=O)c1ccc2nnc(C3CCN(C(C)=O)C3)n2c1 (centres undefined) | -17.88%
94 | COc1cc(C)sc1C(=O)NCCNc1ccccc1 | -4.959%
95 | O=C(CCNS(=O)(=O)c1ccccc1)NCc1ccoc1 | -4.508%
96 | Cc1cnn(CC2CN(c3ncnc4ccsc34)CCO2)c1 (centres undefined) | -19.26%
97 | CCOc1no[n+]([O-])c1-c1ccccc1 | 142.4%
98 | CCOC(=O)COC1CCN(C(C)=O)CC(=O)N(C)c2ccccc21 (centres undefined) | 107.2%
99 | COc1ccc(Cc2nnc(SC)o2)cc1OC | -1.582%
